# Test results as given in PubChem BioAssay (Tox21).
# Inconclusive results are not listed. Calls of active or inactive are those of the source. Calls come from the whole dose curve; as a rule, active = well fitted inhibition curve with a large enough effect in the signal ratio in the repeat runs (not every such curve was filed as active); inconclusive = weak or mixed curves, or effect the other way; inactive = no such curve, though single readings can be large or run the other way; the % refers to the signal ratio.
# Molecular target: Peroxisome proliferator-activated receptor delta (Homo sapiens) (UniProt Q03181)
# Assay: qHTS assay to identify small molecule antagonists of the peroxisome proliferator-activated receptor delta (PPARd) signaling pathway (AID 743215);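 note: cells stimulated with agonist L165041 at 300 nM final during compound exposure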
# Details: HEK293H PPARd-UAS-bla, beta-lactamase FRET ratio, antagonist, 17 h; series mostly up to 62 µM; ratio activity, negative = inhibition: at the top concentration
# Summary of the method: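 PPARd UAS-bla HEK293H cells were pre-incubated 5 h at 37 C, then given test compounds in DMSO plus agonist L165041 (300 nM final). After 17 h at 37 C, beta-lactamase FRET substrate was added; fluorescence read after 2 h at room temperature.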
# % is set by controls: 0 for no effect and ±100 for the full control effect.
# Peroxisome proliferator-activated receptor delta (Homo sapiens), sequence (Q03181 whole entry, looked up): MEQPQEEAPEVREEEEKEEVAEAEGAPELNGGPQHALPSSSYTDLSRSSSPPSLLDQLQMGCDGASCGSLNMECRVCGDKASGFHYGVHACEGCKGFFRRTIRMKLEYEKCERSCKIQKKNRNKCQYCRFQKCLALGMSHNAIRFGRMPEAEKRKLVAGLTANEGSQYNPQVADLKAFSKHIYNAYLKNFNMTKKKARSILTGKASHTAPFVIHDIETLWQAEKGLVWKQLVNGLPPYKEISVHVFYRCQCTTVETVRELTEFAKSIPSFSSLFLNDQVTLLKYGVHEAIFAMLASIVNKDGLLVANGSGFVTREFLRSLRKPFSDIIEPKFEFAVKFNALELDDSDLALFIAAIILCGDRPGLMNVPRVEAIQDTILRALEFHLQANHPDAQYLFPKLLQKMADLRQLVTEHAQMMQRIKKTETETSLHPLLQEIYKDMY
row,Structure (SMILES),"ratio activity, negative = inhibition"
1,CC1CC(O)CC(C)(C)C1 (stereo not given),-0.464% (inactive)
2,Cc1ccnc2ccccc12,19.3% (inactive)
3,Cc1nc2ccccc2s1,7.09% [at 80.4 µM] (inactive)
4,Nc1nccs1,-0.191% (inactive)
5,CC1CN(c2cc3c(cc2F)c(=O)c(C(=O)O)cn3-c2ccc(F)cc2F)CCN1 (stereo not given),1.55% [at 6.26 µM] (inactive)
6,CCCOC(=O)c1ccc(N)cc1,-4.32% (inactive)
7,O=Cc1c(Cl)cccc1Cl,23.7% [at 80.4 µM] (inactive)
8,CCCOCCOCCO,1.28% (inactive)
9,C/C(=N/NC(=O)c1ccncc1)C(=O)O,1.02% (inactive)
10,OCCSc1ccccc1,-6.89% (inactive)
11,CCOC(=O)c1ccccc1OC,3.93% (inactive)
12,ON(Cc1ccccc1)Cc1ccccc1,25.5% (inactive)
13,Nc1ccc(Cl)cc1[N+](=O)[O-],0.127% (inactive)
14,CCC1(C)CC(=O)NC1=O (stereo not given),2.3% (inactive)
15,C=CC(C)(O)CCCC(C)CCCC(C)CCCC(C)C (stereo not given),-10% (inactive)
16,CCC(C)=O,1.91% (inactive)
17,NC(=O)N(O)[C@@H]1C=C[C@H](Oc2cccc(Oc3ccc(F)cc3)c2)C1,14.9% (inactive)
18,CC1=NN(c2ccc(C(=O)O)cc2)C(=O)C1,-2.3% (inactive)
19,CC(COc1ccc(C(C)(C)C)cc1)OS(=O)OCCCl (stereo not given),1.75% [at 80.4 µM] (inactive)
20,O=C(O)Cc1ccc(-c2ccccc2)cc1,4% (inactive)

row,Structure (SMILES),"ratio activity, negative = inhibition"
1,Cc1ccc(S)cc1,-2.92% (inactive)
2,CC(=O)OCC(=O)[C@@]12OC(C)(C)O[C@@H]1C[C@H]1[C@@H]3C[C@H](F)C4=CC(=O)C=C[C@]4(C)[C@@]3(F)[C@@H](O)C[C@@]12C,17.3% (inactive)
3,CCC(C(=O)OCCN(CC)CC)c1ccccc1 (stereo not given),10.9% (inactive)
4,C[C@@H]1C[C@H]2[C@@H]3CCC4=CC(=O)C=C[C@]4(C)[C@@]3(F)[C@@H](O)C[C@]2(C)[C@H]1C(=O)CO,13.8% (inactive)
5,CCCCOC(=O)CCS,5.2% (inactive)
6,CC(C)CCCCCCOC(=O)CCCCC(=O)OCCCCCCC(C)C,-9.23% (inactive)
7,COC(OC)(C(=O)c1ccccc1)c1ccccc1,-17.8% (inactive)
8,CN1Cc2cc(C(=O)N3CCC(C4CCNCC4)CC3)ccc2N[C@@H](CC(=O)O)C1=O,2.42% (inactive)
9,C1COCO1,15.7% (inactive)
10,CC(=O)Nc1ccccc1C,11.6% [at 80.4 µM] (inactive)
11,C=CCNc1nc(NCC=C)nc(N2CCN(C(c3ccc(F)cc3)c3ccc(F)cc3)CC2)n1,-4.09% (inactive)
12,Cc1nc2ccccn2c(=O)c1CCN1CCC(C(=O)c2ccc(F)cc2)CC1,-0.729% (inactive)
13,CCOC(=O)OCC,8.32% [at 80.4 µM] (inactive)
14,Cc1ccc(/C=N/n2c(-c3ccccc3)csc2=S)cc1,-9.6% (inactive)
15,COCC(O)CO (stereo not given),1.66% [at 80.4 µM] (inactive)
16,COc1cc2[nH]c(=O)[nH]c(=O)c2cc1OC,4.93% (inactive)
17,CCC(C)(C)C1CCC(O)CC1 (stereo not given),3.75% (inactive)
18,CCCC(=O)O[C@]1(C(=O)COC(=O)CC)CC[C@H]2[C@@H]3CCC4=CC(=O)CC[C@]4(C)[C@H]3[C@@H](O)C[C@@]21C,-7.59% [at 28.9 µM] (inactive)
19,C=CC(=C)CCCC(C)(C)OC(C)=O,9.7% (inactive)
20,CC(CCc1ccc2c(c1)OCO2)NN (stereo not given),5.57% (inactive)
